The values below come from PubChem BioAssay (NCATS).

Assay [1] can be described thus: NCATS anti-infectives library activity on HEK293 viability as a counter-qHTS vs the C. elegans viability qHTS (AID 1745854).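 Also: HEK293 cells exposed to compounds for 24 hr before the viability read.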 Also: potency is read from the fitted curve at half-maximal effect. In a few lines:
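Compounds were acoustically plated (several concentrations, 1:5, final up to 41.7 uM), then 1500 HEK293 cells added per well and incubated 24 hr at 37C, 5% CO2. CellTiter-Glo was added and luminescence read after 10 min.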
Background: In qHTS, concentration-response curves come from the screen itself.

Assay [2] addresses Glutathione peroxidase 1 (Homo sapiens) (UniProt P07203). As to the kind of experiment: Primary qHTS Assay for Inhibitors of Recombinant Selenoprotein Glutathione Peroxidase 1 (GPX1) (AID 1845191). Also: nearly all actives have a fitted effect of over 65% in size. An outline of the steps: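 GR-coupled assay: compounds preincubated 30 min at room temperature with GPX1, then reaction started with CHP; final 10 nM GPX1, 1 mM GSH, 0.5 mM CHP, 0.5 mM NADPH, 100 nM GR, 0.01% BSA, pH 7.5 Tris buffer. NADPH fluorescence (340/450 nm) read at 0 and 15 min.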

In assay [3] the target is Phospholipid hydroperoxide glutathione peroxidase GPX4 (Homo sapiens) (UniProt P36969). The assay can be described thus: Primary qHTS Assay for Inhibitors of Recombinant Selenoprotein Glutathione Peroxidase 4 (GPX4) (AID 1845192). Also: nearly all actives have a fitted effect of over 65% in size. As to activity change, negative = inhibition: % is scaled to controls: 0 for no effect and ±100 for the full control effect. An outline of the steps:
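GR-coupled assay: recombinant GPX4 preincubated 30 min with compound at room temperature; final 200 nM GPX4, 1 mM GSH, 0.5 mM cumene hydroperoxide, 0.5 mM NADPH, 100 nM GR, 0.01% BSA, pH 7.5 Tris. NADPH fluorescence (340/450 nm) read at 0 and 15 min.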

Assay [4] deals with Luciferin 4-monooxygenase (Photinus pyralis) (UniProt P08659). The assay can be described thus: Primary firefly luciferase (FLuc) qHTS assay for identification of artifact compounds. (AID 1845220).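 Also: plate controls were DMSO vehicle for no effect and no enzyme for full effect; nearly all actives have a fitted effect of over 60% in size.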 The conditions noted are these: outcome: dose series up to 54.1 µM unless noted. An outline of the steps:
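Enzymatic FLuc inhibition assay: compounds pre-exposed to luciferin/ATP (10 uM each) for 15 min, then purified P. pyralis enzyme at 10 nM added. Read-out: luminescence at 5 min.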

Assay [5] has as its system Nanoluciferase (engineered Oplophorus gracilirostris luciferase). As to the kind of experiment: Primary Nanoluciferase (NLuc) qHTS assay for identification of artifact compounds. (AID 1845222).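 Also: NLuc secreted into diluted conditioned medium of S16 cells; 0% = DMSO and -100% = no enzyme.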 An outline of the steps: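 S16 cell supernatant NLuc, 1:55; cpds qHTS; 15 min RT dark; Nano-Glo substrate 1:100, 5 min; luminescence; Hill fit of % inhibition.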
Assay [6] is described as follows: Primary redox qHTS assay for identification of artifact compounds. (AID 1845223). An outline of the steps:
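Amplex Red (25 uM) and HRP (250 mU/mL) in HBSS, with compounds for 15 min, then 250 uM DTT for 30 min, room temperature, dark. Fluorescence 525/598 nm read; normalized to DMSO and 10 uM DA3003; Hill fit.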

A short description of assay [7]: Quantitative High-Throughput drug screen in 47 multiple myeloma cell lines against the NCATS MIPE library collection: EJM_DSMZ cell viability assay (AID 1918926; also: nearly all actives have a fitted effect of over 30% in size; also: potency is read from the fitted curve at half-maximal effect). An outline of the steps:
(§1)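 qHTS of the MIPE 4.0 collection: 500 myeloma cells/well, 48 h drug exposure at 37C in 5% CO2, then CellTiter-Glo for 5 min at room temperature before luminescence reading.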

Assay [8] can be described thus: Quantitative High-Throughput drug screen in 47 multiple myeloma cell lines against the NCATS MIPE library collection: AMO1_DSMZ cell viability assay (AID 1918927; also: nearly all actives have a fitted effect of over 30% in size; also: potency is read from the fitted curve at half-maximal effect). An outline of the steps:
as §1

A short description of assay [9]: Quantitative High-Throughput drug screen in 47 multiple myeloma cell lines against the NCATS MIPE library collection: ARP1_JJKsccF8 cell viability assay (AID 1918928; also: nearly all actives have a fitted effect of over 40% in size; also: potency is read from the fitted curve at half-maximal effect). In a few lines:
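Myeloma cells at 500 per well in 1536-well format treated with MIPE 4.0 library by pin transfer for 48 h at 37C, 5% CO2. Viability from ATP luminescence (CellTiter-Glo), normalized to DMSO (100%) and media-only (0%) wells.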

The nature of assay [10]: Quantitative High-Throughput drug screen in 47 multiple myeloma cell lines against the NCATS MIPE library collection: Karpas620_DSMZ cell viability assay (AID 1918959). Also: nearly all actives have a fitted effect of over 30% in size. Also: potency is read from the fitted curve at half-maximal effect. In a few lines:
(§2)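 Myeloma cell lines, 500 cells per well, exposed to MIPE 4.0 library compounds for 48 h at 37C, 5% CO2. Viability from ATP by CellTiter-Glo luminescence; normalised to DMSO (100%) and media-only (0%) wells.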

The target in assay [11] is Metallo-beta-lactamase type 2 (Klebsiella pneumoniae) (UniProt C7C422). As to the kind of experiment: qHTS to identify inhibitors of the New Delhi Metallo-beta-lactamase (NDM): assay validation screen against the NCATS LOPAC Collection (AID 1794843).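 Also: nitrocefin turnover by NDM-1 measured as 485 nm absorbance at plateau; % is scaled to controls: 0 for no effect and ±100 for the full control effect.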 An outline of the steps: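 NDM-1 at 2 nM final in 50 mM HEPES pH 7.0, 1 uM ZnSO4, 0.01% Tween20, preincubated with LOPAC compounds pinned in DMSO; 50 uM nitrocefin (stock) added. Hydrolysis read as absorbance at 485 nm in the plateau phase.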

Assay [12] has as its target Catechol O-methyltransferase (Homo sapiens) (UniProt P21964). As to the kind of experiment: Confirmatory Screen for Target Class Profiling of Small Molecule Inhibitors of Methyltransferases (AID 1745852; calls by dose curve; as to activity change, negative = inhibition: % is scaled to controls: 0 for no effect and ±100 for the full control effect). The conditions noted are these: MTase-Glo luminescence, SAH detection, recombinant enzyme; measured here: COMT max response; stronger effect = lower value.
Assay [13] concerns the target Guanidinoacetate N-methyltransferase (Homo sapiens) (UniProt Q14353). Described as above. The conditions noted are these: MTase-Glo luminescence, SAH detection, recombinant enzyme; activity change, negative = inhibition: at 57.3 µM (top of the series).
Assay [14] deals with Nicotinamide N-methyltransferase (Homo sapiens) (UniProt P40261). The description is as above. The conditions noted are these: MTase-Glo luminescence, SAH detection, recombinant enzyme; measured here: NNMT max response; stronger effect = lower value.
In assay [15] the target is Phenylethanolamine N-methyltransferase (Homo sapiens) (UniProt P11086). Described as above. The conditions noted are these: MTase-Glo luminescence, SAH detection, recombinant enzyme; measured here: PNMT max response; stronger effect = lower value.
Assay [16] concerns the target Nuclear receptor subfamily 1 group I member 3 (Homo sapiens) (UniProt Q14994). The assay can be described thus: Primary qHTS for antagonist of constitutive androstane receptor (CAR) against the NCATS DSHEA and TCM libraries (AID 1794836).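 Also: HepG2 cells stably expressing hCAR with CYP2B6 luciferase reporter stimulated by CITCO.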 In a few lines:
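HepG2-CYP2B6-hCAR cells, attached 5 h, given compounds plus CITCO agonist […], incubated 24 h at 37 C. Luciferase luminescence read, multiplexed with CellTiter-Fluor viability (Ex/Em 405/540 nm).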

Assay [17] can be described thus: NCATS anti-infectives library activity on the primary C. elegans qHTS viability assay (AID 1745855; calls by dose curve; also: potency is read from the fitted curve at half-maximal effect). The conditions noted are these: C. elegans worm area imaging, day 7. An outline of the steps:
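Viability read-out is GFP fluorescence of PE254-GFP-FLuc C. elegans, measured by laser cytometry (488 nm) at day 0, 3 and 7. Ten L1 worms per well were incubated 7 days at 21 °C with compounds and bacterial capsules in S medium.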

Assay [18] can be described thus: Quantitative High-Throughput drug screen in 47 multiple myeloma cell lines against the NCATS MIPE library collection: Delta47_JCRB cell viability assay (AID 1918925; also: potency is read from the fitted curve at half-maximal effect; nearly all actives have a fitted effect of over 45% in size). In a few lines: as §1
The nature of assay [19]: Quantitative High-Throughput drug screen in 47 multiple myeloma cell lines against the NCATS MIPE library collection: ARD_JJKsccE7 cell viability assay (AID 1918929; also: potency is read from the fitted curve at half-maximal effect). In a few lines:
as §1

Assay [20] is described as follows: Quantitative High-Throughput drug screen in 47 multiple myeloma cell lines against the NCATS MIPE library collection: FR4_PLB cell viability assay (AID 1918924; also: nearly all actives have a fitted effect of over 35% in size). An outline of the steps:
as §2

Inconclusive results are not listed. Activity calls are given as the source filed them. Unless noted, calls follow the shape of the dose curve; as a rule, active = well fitted curve in the direction sought with a large enough effect; inconclusive = small, poorly fitted or top-dose-only effect, or another doubt; inactive = no such curve, though single readings can be large; an effect the other way counts as inactive or inconclusive.

Chain of Metallo-beta-lactamase type 2 (Klebsiella pneumoniae) (C7C422 whole entry, looked up): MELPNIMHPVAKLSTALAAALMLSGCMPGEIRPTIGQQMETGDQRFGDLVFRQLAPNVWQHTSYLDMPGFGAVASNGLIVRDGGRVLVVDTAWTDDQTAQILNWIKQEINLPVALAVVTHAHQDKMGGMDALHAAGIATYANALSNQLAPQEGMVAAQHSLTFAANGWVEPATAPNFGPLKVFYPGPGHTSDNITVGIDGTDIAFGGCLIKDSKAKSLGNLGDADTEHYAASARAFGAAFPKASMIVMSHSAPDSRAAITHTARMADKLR
Chain of Catechol O-methyltransferase (Homo sapiens) (P21964 whole entry, looked up): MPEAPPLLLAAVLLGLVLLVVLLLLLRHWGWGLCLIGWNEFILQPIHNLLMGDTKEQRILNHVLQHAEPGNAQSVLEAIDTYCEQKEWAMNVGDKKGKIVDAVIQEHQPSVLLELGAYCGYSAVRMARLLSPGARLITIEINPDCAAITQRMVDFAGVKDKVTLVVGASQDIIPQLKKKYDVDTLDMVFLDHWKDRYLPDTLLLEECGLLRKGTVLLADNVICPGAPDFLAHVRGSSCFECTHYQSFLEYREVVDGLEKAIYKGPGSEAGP
Chain of Phospholipid hydroperoxide glutathione peroxidase GPX4 (Homo sapiens) (P36969 whole entry, looked up): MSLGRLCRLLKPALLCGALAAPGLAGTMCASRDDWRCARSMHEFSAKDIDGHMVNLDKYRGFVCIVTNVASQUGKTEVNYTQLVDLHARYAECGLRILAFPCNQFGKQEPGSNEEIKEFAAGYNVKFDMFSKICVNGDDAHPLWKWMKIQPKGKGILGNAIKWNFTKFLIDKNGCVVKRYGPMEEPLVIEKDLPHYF
Chain of Phenylethanolamine N-methyltransferase (Homo sapiens) (P11086 whole entry, looked up): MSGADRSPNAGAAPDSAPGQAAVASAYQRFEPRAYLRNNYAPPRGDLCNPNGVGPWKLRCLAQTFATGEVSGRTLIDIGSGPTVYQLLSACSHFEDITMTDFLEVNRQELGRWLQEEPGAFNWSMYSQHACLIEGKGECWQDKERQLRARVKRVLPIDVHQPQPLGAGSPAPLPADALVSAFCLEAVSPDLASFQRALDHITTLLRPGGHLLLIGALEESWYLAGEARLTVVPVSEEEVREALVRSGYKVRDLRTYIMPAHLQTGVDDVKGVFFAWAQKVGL
Chain of Nicotinamide N-methyltransferase (Homo sapiens) (P40261 whole entry, looked up): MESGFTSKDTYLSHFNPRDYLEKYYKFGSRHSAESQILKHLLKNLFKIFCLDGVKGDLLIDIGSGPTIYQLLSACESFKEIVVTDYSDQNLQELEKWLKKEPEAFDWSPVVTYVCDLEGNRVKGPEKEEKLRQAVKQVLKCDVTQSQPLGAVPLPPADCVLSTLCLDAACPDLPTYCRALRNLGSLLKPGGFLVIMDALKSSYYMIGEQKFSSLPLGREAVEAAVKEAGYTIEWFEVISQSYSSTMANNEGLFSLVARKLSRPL
Chain of Glutathione peroxidase 1 (Homo sapiens) (P07203 whole entry, looked up): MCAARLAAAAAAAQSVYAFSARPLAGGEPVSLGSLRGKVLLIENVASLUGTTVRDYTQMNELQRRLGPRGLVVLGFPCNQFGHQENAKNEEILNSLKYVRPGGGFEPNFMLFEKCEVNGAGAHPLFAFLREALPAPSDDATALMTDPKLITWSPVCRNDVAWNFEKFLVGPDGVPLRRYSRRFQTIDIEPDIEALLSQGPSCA
Chain of Nuclear receptor subfamily 1 group I member 3 (Homo sapiens) (Q14994 whole entry, looked up): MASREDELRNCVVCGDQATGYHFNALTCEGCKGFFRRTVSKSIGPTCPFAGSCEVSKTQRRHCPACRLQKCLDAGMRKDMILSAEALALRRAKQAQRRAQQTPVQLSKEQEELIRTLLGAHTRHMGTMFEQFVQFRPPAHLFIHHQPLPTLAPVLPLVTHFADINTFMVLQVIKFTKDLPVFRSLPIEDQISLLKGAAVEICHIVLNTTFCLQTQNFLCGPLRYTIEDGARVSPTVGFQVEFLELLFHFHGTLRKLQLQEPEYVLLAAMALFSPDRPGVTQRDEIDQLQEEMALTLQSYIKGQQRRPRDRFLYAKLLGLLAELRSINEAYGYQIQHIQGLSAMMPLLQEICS

Consider `O=C1C=CC[C@@H]2[C@H]3CCCN4CCC[C@@H](CN12)[C@@H]34`, for which the Potency entry in assay [1], in [2], in assay [3], in [7], in assay [8] and in assay [9] was “inactive” throughout. In addition, the Potency entry in [10] is “inactive”. Also, the outcome in assay [4], in [5] and in assay [6] was “inactive” each time.
Take `O=C(Cc1ccc(Cl)c(Cl)c1)N1CCCCC1CN1CCCC1` (stereo unspecified): in assay [11], the outcome was “inactive”. The Potency result in [2] and in assay [3] was “inactive” each time.
Turning to `CC(Cc1ccc(O)cc1)NCC(O)c1cc(O)cc(O)c1` (stereo unspecified), in assay [11], the outcome is “inactive”. For the same compound, the Potency entry in assay [2] and in assay [3] was “inactive” each time.
As to `CC(C)NC(C)Cc1ccc(I)cc1` (stereo unspecified), the activity in [12] was 0.93%; in assay [14] it was -9.49%; in assay [15], 2.34%. Besides, the activity change, negative = inhibition in [13] turned out to be 2.72%. For the same compound, the outcome in assay [11] was “inactive”. Also, the Potency result in assay [2] and in assay [3] was “inactive” each time.
Regarding `Cn1cnc(CCN)c1`, the activity is 2.37% in assay [12], -8.03% in [14] and 3.1% in [15]. For the same compound, the activity change, negative = inhibition in assay [13] worked out at 1.75%. Further, the outcome in assay [11] was “inactive”. The Potency entry in [2] and in assay [3] was “inactive” in each case.
Turning to `O=S(=O)(CC1CS1)c1ccc(Oc2ccccc2)cc1` (stereo unspecified), the Potency entry in [1], in [2] and in [3] was “inactive” throughout. Moreover, the Potency in assay [7] was 20900 nM (active).
Turning to `C[C@@H](N)Cc1cnc[nH]1`, the activity in assay [12] is -4.66%; in assay [14], -6.87%; in assay [15], -2.06%. Also, in assay [13], the activity change, negative = inhibition is -1.84%. Besides, the outcome in [11] is “inactive”. Further, the Potency entry in [2] and in assay [3] was “inactive” throughout.
Regarding `COc1cc(C(O)CN)ccc1O` (stereo unspecified), in assay [11], the outcome was “inactive”. The Potency entry in assay [2] and in [3] was “inactive” in each case.
Consider `CC1=C(C/C=C(\C)CCC[C@H](C)CCC[C@H](C)CCCC(C)C)C(=O)c2ccccc2C1=O`, for which the outcome in assay [16] is “inactive”.
With `CC1=C(O)C(=O)C=C2C1=CC=C1[C@@]2(C)CC[C@@]2(C)[C@@H]3C[C@](C)(C(=O)O)CC[C@]3(C)CC[C@]12C`, the Potency in assay [1] was 7940 nM (active); in assay [17] it was 4590 nM (active); in assay [18], 833 nM (active); in assay [7], 743 nM (active); in assay [8], 526 nM (active); in assay [9], 743 nM (active). The Potency in [19] and in assay [10] was 1050 nM (active) in each case. Moreover, in assay [2], the Potency result was “inactive”.
Take `CCCN1CCC[C@H](c2cccc(O)c2)C1`: the outcome in [11] was “inactive”. For the same compound, the Potency result in assay [2] and in assay [3] was “inactive” each time.
In the case of `O=S(=O)(F)Cc1ccccc1`, the Potency entry in assay [1], in assay [2], in [3], in assay [20], in assay [7] and in [8] was “inactive” throughout. Moreover, the Potency result in assay [9], in assay [19] and in assay [10] was “inactive” in each case. For the same compound, in [18], the Potency is 2960 nM (active).
As to `Clc1cnc(Oc2ccc(Oc3ncc(Cl)cc3Cl)cc2)c(Cl)c1`, in assay [11], the outcome was “inactive”. Besides, the Potency result in assay [2] and in [3] was “inactive” in each case.
Turning to `C[N+]1(C)C2CCC1CC(OC(=O)C(CO)c1ccccc1)C2` (stereo unspecified), the outcome in [11] is “inactive”. The Potency result in assay [2] and in [3] was “inactive” each time.
In the case of `O=C1CCCN1CC#CCN1CCCC1`, the outcome in assay [11] was “inactive”. The Potency entry in [2] and in assay [3] was “inactive” each time.
